About 7,900 targets were measured; listed, in parts, are those with a hit and a random draw of the rest. About 0.6% of all pairs of compound and target were hits. Values without a mark were called inactive.
Key:
Assay in all cases: log2 fold change, soluble protein after heating vs DMSO (PISA); higher = thermal stabilisation; K562 cells, 10 uM, 30 min; active = over 0.2 and 3.5 SD of the protein, either way, in both replicates (recomputed)
saracatinib = compound: CN1CCN(CCOc2cc(OC3CCOCC3)c3c(Nc4c(Cl)ccc5c4OCO5)ncnc3c2)CC1 [saracatinib]
Summary of the method: (§1)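 For each measurement, 10 μM compound was applied for 30 min to K562 cells at 2×10^6 cells/mL. Aliquots were heated for 3 min across 48°C-58°C, pooled, and extracted in PBS with 0.5% NP-40 at 4°C; the supernatant after 21,000xg for 90 min was soluble protein. This was quantified by TMTpro 16plex LC-MS/MS with channel sums equalised, and thermal stability was reported relative to control samples from duplicates, on a log2 fold-change scale.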

sotrastaurin = compound: CN1CCN(c2nc(C3=C(c4c[nH]c5ccccc45)C(=O)NC3=O)c3ccccc3n2)CC1 [sotrastaurin]
Summary of the method: as §1

alvocidib = compound: CN1CC[C@H](c2c(O)cc(O)c3c(=O)cc(-c4ccccc4Cl)oc23)[C@H](O)C1 [alvocidib]
Summary of the method: as §1

Tubastatin A = compound: CN1CCc2c(c3ccccc3n2Cc2ccc(C(=O)NO)cc2)C1 [Tubastatin A]
Summary of the method: as §1

[1] = compound: CNC(=O)C1=CC=CC=C1NC2=NC(=NC=C2Cl)NC3=C(C=C(C=C3)N4CCOCC4)OC
Summary of the method: as §1

defactinib = compound: CNC(=O)c1ccc(Nc2ncc(C(F)(F)F)c(NCc3nccnc3N(C)S(C)(=O)=O)n2)cc1 [defactinib]
Summary of the method: as §1

rucaparib = compound: CNCc1ccc(-c2[nH]c3cc(F)cc4c3c2CCNC4=O)cc1 [rucaparib]
Summary of the method: as §1

[2] = compound: CNc1nc(-c2ccc3c(N)n[nH]c3c2)cc(N2C[C@@H](C(=O)NC3CCCCC3)CC[C@H]2C)n1
Summary of the method: as §1

encorafenib = compound: COC(=O)N[C@@H](C)CNc1nccc(-c2cn(C(C)C)nc2-c2cc(Cl)cc(NS(C)(=O)=O)c2F)n1 [encorafenib]
Summary of the method: as §1

[3] = compound: COC(=O)[C@H](CCSC)NC(=O)C1=C(C=C(C=C1)NC[C@H](CS)N)C2=CC=CC=C2
Summary of the method: as §1

[4] = compound: COC1=CC=C(C=C1)CN2C=CC3=C2C=C(C=C3)C(=O)NO
Summary of the method: as §1

filanesib = compound: CON(C)C(=O)N1N=C(c2cc(F)ccc2F)S[C@@]1(CCCN)c1ccccc1 [filanesib]
Summary of the method: as §1

zotarolimus = compound: CO[C@H]1C[C@@H]2CC[C@@H](C)[C@@](O)(O2)C(=O)C(=O)N2CCCC[C@H]2C(=O)O[C@H]([C@H](C)C[C@@H]2CC[C@H](n3cnnn3)[C@H](OC)C2)CC(=O)[C@H](C)/C=C(\C)[C@@H](O)[C@@H](OC)C(=O)[C@H](C)C[C@H](C)/C=C/C=C/C=C/1C [zotarolimus]
Summary of the method: as §1

idasanutlin = compound: COc1cc(C(=O)O)ccc1NC(=O)[C@@H]1N[C@@H](CC(C)(C)C)[C@](C#N)(c2ccc(Cl)cc2F)[C@H]1c1cccc(Cl)c1F [idasanutlin]
Summary of the method: as §1

alisertib = compound: COc1cc(Nc2ncc3c(n2)-c2ccc(Cl)cc2C(c2c(F)cccc2OC)=NC3)ccc1C(=O)O [alisertib]
Summary of the method: as §1

[5] = compound: COc1cc2nc(-c3cc(F)ccc3O)nc(N[C@@H]3CNC[C@H]3C(C)(C)O)c2cc1OC
Summary of the method: as §1

gefitinib = compound: COc1cc2ncnc(Nc3ccc(F)c(Cl)c3)c2cc1OCCCN1CCOCC1 [gefitinib]
Summary of the method: as §1

[6] = compound: COc1cccc2cc(-c3nc([C@H]4CC[C@H](C(=O)O)CC4)n4ncnc(N)c34)[nH]c12
Summary of the method: as §1

lapatinib = compound: CS(=O)(=O)CCNCc1ccc(-c2ccc3ncnc(Nc4ccc(OCc5cccc(F)c5)c(Cl)c4)c3c2)o1 [lapatinib]
Summary of the method: as §1

pictilisib = compound: CS(=O)(=O)N1CCN(Cc2cc3nc(-c4cccc5[nH]ncc45)nc(N4CCOCC4)c3s2)CC1 [pictilisib]
Summary of the method: as §1

Chain of UniProt Q9UPN7 (Q9UPN7 whole entry, looked up): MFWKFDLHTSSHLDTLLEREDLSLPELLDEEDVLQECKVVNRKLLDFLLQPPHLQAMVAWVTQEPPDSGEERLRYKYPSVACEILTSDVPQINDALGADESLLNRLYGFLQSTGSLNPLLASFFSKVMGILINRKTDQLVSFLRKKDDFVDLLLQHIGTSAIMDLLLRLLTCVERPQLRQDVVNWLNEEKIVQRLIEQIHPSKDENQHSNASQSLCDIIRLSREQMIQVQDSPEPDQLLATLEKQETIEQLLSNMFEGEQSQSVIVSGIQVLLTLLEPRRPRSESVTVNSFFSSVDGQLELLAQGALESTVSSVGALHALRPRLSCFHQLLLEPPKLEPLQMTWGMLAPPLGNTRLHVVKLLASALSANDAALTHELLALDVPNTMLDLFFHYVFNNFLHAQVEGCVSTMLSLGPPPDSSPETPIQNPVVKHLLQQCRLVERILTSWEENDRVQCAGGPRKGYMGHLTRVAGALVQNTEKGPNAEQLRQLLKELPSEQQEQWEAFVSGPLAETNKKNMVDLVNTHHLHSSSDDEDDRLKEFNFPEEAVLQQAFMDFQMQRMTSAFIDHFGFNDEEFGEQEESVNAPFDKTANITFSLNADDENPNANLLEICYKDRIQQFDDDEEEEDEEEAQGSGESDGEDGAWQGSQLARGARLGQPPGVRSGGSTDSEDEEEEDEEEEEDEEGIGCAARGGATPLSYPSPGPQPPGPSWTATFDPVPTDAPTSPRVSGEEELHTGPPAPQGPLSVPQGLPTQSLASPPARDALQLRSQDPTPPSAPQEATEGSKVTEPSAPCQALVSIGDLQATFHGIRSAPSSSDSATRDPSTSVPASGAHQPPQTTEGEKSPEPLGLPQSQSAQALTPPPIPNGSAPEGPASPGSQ
Chain of UniProt O96011 (O96011 whole entry, looked up, change not shown): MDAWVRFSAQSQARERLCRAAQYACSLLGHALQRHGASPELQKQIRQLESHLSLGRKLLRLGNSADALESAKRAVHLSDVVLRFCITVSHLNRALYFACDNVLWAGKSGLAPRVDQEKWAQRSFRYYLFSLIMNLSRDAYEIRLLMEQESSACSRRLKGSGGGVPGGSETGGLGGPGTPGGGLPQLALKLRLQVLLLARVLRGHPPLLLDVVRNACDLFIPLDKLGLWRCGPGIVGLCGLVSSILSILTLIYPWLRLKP
Chain of UniProt Q9UKL6 (Q9UKL6 whole entry, looked up): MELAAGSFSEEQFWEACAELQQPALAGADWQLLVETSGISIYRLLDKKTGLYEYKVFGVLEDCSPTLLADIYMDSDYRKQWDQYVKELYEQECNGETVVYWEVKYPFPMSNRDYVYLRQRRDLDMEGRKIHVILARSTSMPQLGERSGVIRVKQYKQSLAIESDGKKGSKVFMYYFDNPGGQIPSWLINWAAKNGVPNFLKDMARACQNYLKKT
Chain of UniProt Q8NEB9 (Q8NEB9 whole entry, looked up): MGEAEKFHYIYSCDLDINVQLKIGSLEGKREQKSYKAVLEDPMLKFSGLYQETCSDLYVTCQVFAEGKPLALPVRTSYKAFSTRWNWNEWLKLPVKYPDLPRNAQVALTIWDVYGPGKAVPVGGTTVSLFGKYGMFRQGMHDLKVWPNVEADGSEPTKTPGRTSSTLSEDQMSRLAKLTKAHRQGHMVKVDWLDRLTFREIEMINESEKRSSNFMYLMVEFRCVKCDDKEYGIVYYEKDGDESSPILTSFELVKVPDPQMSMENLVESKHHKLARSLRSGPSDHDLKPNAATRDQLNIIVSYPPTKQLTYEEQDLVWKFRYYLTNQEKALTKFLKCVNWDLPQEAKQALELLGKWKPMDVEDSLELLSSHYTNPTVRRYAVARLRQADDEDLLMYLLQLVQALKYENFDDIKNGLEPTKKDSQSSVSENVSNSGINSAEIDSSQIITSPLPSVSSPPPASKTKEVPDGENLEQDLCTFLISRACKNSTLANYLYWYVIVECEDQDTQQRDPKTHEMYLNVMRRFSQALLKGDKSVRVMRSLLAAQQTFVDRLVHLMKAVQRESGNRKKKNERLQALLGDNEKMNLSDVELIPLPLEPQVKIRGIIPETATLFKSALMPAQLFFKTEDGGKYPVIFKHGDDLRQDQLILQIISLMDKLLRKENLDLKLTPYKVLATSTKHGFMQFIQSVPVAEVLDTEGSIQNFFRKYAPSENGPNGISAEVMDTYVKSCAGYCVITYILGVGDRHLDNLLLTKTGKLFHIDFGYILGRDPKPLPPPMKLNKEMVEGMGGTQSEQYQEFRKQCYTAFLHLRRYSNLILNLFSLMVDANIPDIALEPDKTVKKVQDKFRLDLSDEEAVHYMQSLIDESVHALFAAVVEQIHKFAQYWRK
Chain of UniProt Q99541 (Q99541 whole entry, looked up): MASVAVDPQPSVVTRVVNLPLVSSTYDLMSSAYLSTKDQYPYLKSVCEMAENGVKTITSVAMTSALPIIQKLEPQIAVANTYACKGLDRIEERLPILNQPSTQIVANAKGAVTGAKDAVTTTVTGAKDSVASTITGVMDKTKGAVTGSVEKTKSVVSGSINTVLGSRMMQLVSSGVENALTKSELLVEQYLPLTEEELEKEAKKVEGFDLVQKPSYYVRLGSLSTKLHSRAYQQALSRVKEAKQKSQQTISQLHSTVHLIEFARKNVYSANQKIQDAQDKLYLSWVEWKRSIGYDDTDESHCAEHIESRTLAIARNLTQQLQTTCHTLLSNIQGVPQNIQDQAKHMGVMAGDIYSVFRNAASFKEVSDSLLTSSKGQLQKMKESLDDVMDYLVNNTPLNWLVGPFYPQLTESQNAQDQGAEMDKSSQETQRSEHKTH
Chain of UniProt Q13200 (Q13200 whole entry, looked up): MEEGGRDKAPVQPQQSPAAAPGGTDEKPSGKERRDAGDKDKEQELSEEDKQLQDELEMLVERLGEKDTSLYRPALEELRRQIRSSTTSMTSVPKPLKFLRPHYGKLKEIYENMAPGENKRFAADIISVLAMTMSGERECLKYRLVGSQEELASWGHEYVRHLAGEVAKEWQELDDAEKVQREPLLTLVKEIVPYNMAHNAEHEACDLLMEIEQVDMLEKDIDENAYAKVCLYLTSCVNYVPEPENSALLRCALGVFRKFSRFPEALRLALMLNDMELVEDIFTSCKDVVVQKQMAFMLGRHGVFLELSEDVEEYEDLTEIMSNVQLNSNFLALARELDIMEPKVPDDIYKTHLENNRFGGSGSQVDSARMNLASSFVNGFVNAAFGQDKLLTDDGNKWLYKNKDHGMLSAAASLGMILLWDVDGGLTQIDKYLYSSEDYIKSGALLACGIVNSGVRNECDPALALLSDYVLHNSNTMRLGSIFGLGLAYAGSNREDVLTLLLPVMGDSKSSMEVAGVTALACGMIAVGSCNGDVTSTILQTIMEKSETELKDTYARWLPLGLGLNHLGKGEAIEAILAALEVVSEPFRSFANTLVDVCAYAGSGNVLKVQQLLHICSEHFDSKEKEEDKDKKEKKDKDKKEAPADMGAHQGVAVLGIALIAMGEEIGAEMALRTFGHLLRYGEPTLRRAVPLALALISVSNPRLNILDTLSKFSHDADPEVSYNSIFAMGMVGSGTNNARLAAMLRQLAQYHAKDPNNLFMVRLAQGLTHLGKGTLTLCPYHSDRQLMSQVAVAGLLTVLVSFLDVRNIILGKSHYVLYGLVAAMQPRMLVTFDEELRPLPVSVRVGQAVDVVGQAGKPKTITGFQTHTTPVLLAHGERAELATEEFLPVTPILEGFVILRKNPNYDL
Chain of UniProt Q15054 (Q15054 whole entry, looked up): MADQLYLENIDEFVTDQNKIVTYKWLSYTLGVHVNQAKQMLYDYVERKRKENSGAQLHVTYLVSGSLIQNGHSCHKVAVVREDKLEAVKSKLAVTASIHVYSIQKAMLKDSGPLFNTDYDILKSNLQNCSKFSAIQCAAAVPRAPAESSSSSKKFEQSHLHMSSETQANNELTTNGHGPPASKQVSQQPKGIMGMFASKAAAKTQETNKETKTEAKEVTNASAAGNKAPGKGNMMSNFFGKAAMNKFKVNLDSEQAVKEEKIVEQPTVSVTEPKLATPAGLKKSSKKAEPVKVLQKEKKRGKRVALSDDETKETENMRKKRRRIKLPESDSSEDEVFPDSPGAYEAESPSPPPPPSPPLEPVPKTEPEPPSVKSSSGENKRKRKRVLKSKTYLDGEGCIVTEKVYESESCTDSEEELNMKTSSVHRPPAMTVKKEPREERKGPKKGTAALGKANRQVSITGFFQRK
Chain of UniProt Q05655 (Q05655 whole entry, looked up): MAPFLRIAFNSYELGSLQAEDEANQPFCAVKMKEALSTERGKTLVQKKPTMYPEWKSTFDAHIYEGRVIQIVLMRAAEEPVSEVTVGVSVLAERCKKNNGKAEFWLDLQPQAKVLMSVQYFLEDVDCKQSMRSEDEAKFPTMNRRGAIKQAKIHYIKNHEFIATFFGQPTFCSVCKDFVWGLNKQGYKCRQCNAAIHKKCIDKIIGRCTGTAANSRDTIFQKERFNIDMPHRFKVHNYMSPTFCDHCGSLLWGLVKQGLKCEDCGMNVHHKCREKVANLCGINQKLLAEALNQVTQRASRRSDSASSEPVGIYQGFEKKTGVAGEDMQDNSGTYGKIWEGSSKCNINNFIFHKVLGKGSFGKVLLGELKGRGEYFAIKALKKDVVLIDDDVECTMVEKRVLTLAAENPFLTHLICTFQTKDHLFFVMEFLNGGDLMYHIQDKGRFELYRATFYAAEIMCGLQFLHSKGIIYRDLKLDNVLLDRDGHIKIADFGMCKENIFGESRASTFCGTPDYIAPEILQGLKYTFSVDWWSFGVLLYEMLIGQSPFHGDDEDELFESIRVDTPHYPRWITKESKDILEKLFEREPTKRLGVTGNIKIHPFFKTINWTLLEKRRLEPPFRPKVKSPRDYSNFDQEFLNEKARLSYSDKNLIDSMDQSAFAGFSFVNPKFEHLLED
Chain of UniProt O00233 (O00233 whole entry, looked up): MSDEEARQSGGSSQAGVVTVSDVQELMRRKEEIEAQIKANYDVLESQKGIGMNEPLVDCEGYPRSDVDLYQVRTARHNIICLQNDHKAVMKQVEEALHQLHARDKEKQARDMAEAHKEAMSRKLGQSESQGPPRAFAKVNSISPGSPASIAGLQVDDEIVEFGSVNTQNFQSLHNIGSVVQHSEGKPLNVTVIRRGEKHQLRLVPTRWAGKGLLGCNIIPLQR

Target | log2 fold change (saracatinib) | log2 fold change (sotrastaurin) | log2 fold change (alvocidib) | log2 fold change (Tubastatin A) | log2 fold change [1] | log2 fold change (defactinib) | log2 fold change (rucaparib) | log2 fold change [2] | log2 fold change (encorafenib) | log2 fold change [3] | log2 fold change [4] | log2 fold change (filanesib) | log2 fold change (zotarolimus) | log2 fold change (idasanutlin) | log2 fold change (alisertib) | log2 fold change [5] | log2 fold change (gefitinib) | log2 fold change [6] | log2 fold change (lapatinib) | log2 fold change (pictilisib)
PTTG1 (UniProt O95997) | -0.061 | -0.004 | 0.004 | 0.141 | -0.145 | -0.029 | -0.145 | -0.088 | -0.001 | 0.031 | 0.011 | 0.052 | -0.077 | -0.011 | -0.022 | -0.156 | -0.048 | -0.058 | -0.013 | -0.07
POLD3 (UniProt Q15054) | -0.035 | -0.131 | -0.229 | 0.137 | 0.01 | -0.225 | 0.018 | 0.042 | 0.082 | -0.047 | 0.002 | -0.176 | 0.123 | -0.029 | 0.002 | -0.05 | 0.066 | 0.1 | 0.098 | 0.004
PSMD2 (UniProt Q13200) | -0.047 | -0.029 | 0.048 | -0.014 | -0.033 | 0.061 | 0.035 | 0.01 | 0.051 | 0.012 | -0.036 | 0.051 | -0.015 | 0.039 | -0.089 | -0.071 | -0.043 | -0.053 | 0.077 | -0.059
PPP6R1 (UniProt Q9UPN7) | 0.058 | -0.064 | -0.017 | -0.08 | 0.038 | -0.058 | -0.013 | -0.044 | 0.034 | -0.027 | -0.002 | -0.072 | -0.005 | -0.032 | -0.098 | -0.055 | 0.012 | 0.014 | 0.016 | 0
PTRH2 (UniProt Q9Y3E5) | -0.008 | 0.027 | -0.09 | -0.052 | 0.148 | -0.009 | -0.002 | -0.051 | 0.017 | 0 | 0.403 (active) | -0.033 | 0.01 | -0.076 | -0.009 | 0.07 | 0.015 | 0.001 | 0.012 | -0.005
PRKCD (UniProt Q05655) | -0.026 | -0.256 (active) | -0.1 | -0.007 | 0.002 | -0.002 | -0.031 | -0.033 | -0.029 | -0.024 | -0.019 | -0.004 | 0.032 | -0.017 | 0.037 | -0.003 | -0.002 | 0.074 | 0.02 | 0.026
PIK3C3 (UniProt Q8NEB9) | -0.007 | -0.039 | 0.044 | 0.027 | -0.003 | -0.012 | 0.25 | 0.002 | 0.05 | -0.018 | 0.049 | 0.221 | 0.016 | -0.055 | 0.011 | 0.172 | 0.062 | 0.007 | 0.021 | 0.094
PLIN2 (UniProt Q99541) | -0.033 | -0.243 | 0.01 | 0.015 | 0.026 | -0.006 | -0.012 | -0.001 | 0.002 | 0.047 | -0.014 | -0.44 (active) | -0.041 | -0.107 | 0.058 | -0.891 (active) | 0.003 | 0.028 | -0.093 | 0.023
PCTP (UniProt Q9UKL6) | 0.083 | -0.016 | 0.014 | -0.002 | 0 | -0.037 | -0.056 | 0.039 | -0.032 | 0.094 | -0.007 | -0.175 | -0.066 | 0.029 | -0.081 | -0.239 (active) | -0.024 | -0.031 | 0.052 | 0.392 (active)
PSMD1 (UniProt Q99460) | -0.033 | -0.064 | 0.051 | 0.016 | 0 | 0.087 | -0.003 | 0.048 | 0.062 | 0.018 | 0.009 | -0.002 | 0.011 | -0.005 | -0.126 | -0.077 | -0.046 | -0.056 | 0.069 | -0.052
PSMD9 (UniProt O00233) | -0.022 | 0.001 | -0.012 | 0.002 | -0.016 | -0.034 | -0.004 | -0.031 | -0.023 | 0.005 | -0.028 | -0.053 | -0.021 | 0.005 | -0.074 | 0.056 | -0.013 | -0.005 | -0.021 | -0.261 (active)
PTMA (UniProt P06454) | 0.016 | -0.026 | -0.034 | 0.098 | -0.07 | -0.108 | 0.02 | 0.01 | -0.05 | -0.059 | 0.118 | -0.093 | -0.054 | -0.045 | -0.596 (active) | -0.049 | 0.029 | 0.043 | -0.016 | 0.001
PTPN23 (UniProt Q9H3S7) | -0.007 | -0.13 | -0.061 | 0.112 | 0.055 | -0.169 | 0.074 | -0.055 | 0.043 | -0.023 | 0.12 | 0.038 | 0.059 | -0.038 | 0.002 | 0.044 | 0.041 | -0.008 | -0.012 | 0.037
PLBD1 (UniProt Q6P4A8) | 0.024 | 0.071 | -0.017 | -0.013 | 0.054 | 0.023 | 0.034 | 0.001 | 0.001 | 0 | -0.076 | -0.051 | -0.057 | 0.019 | 0.169 | -0.016 | 0.019 | 0.048 | 0.03 | 0.039
PIK3R1 (UniProt P27986) | 0.014 | 0.001 | -0.079 | -0.017 | -0.014 | -0.06 | 0.052 | 0.022 | 0.08 | -0.024 | 0.01 | -0.041 | -0.002 | -0.027 | -0.075 | 0.054 | 0.045 | 0.014 | -0.005 | 0.048
PEX11B (UniProt O96011) | 0.052 | -0.009 | -0.001 | -0.021 | 0.001 | -0.042 | -0.006 | -0.022 | 0.024 | -0.041 | 0.021 | -0.038 | -0.009 | -0.076 | -0.071 | -0.063 | -0.037 | 0.019 | 0.023 | 0.004
